Data taken from PubChem BioAssay (Tox21).
Records with an inconclusive call do not appear. Active and inactive are the calls of the source. Calls come from the whole dose curve; as a rule, active = well fitted activation curve with a large enough effect in the repeat runs; inconclusive = weak or mixed curves; inactive = no such curve, though single readings can be large or run the other way.

Each compound was assayed against Aryl hydrocarbon receptor (Homo sapiens) (UniProt P35869) (assay: qHTS assay to identify small molecule that activate the aryl hydrocarbon receptor (AhR) signaling pathway (AID 743085; note: nearly all actives have a fitted effect of over 15% in size;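 for activation: HG2L7.5c1 human HepG2 liver cells with stably integrated DRE-driven firefly reporter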)). Conditions: HepG2 AhR-luc (HG2L7.5c1), luciferase, 24 h; series mostly up to 70.3 µM; activation: at the top concentration.
Chain of Aryl hydrocarbon receptor (Homo sapiens) (P35869 whole entry, looked up): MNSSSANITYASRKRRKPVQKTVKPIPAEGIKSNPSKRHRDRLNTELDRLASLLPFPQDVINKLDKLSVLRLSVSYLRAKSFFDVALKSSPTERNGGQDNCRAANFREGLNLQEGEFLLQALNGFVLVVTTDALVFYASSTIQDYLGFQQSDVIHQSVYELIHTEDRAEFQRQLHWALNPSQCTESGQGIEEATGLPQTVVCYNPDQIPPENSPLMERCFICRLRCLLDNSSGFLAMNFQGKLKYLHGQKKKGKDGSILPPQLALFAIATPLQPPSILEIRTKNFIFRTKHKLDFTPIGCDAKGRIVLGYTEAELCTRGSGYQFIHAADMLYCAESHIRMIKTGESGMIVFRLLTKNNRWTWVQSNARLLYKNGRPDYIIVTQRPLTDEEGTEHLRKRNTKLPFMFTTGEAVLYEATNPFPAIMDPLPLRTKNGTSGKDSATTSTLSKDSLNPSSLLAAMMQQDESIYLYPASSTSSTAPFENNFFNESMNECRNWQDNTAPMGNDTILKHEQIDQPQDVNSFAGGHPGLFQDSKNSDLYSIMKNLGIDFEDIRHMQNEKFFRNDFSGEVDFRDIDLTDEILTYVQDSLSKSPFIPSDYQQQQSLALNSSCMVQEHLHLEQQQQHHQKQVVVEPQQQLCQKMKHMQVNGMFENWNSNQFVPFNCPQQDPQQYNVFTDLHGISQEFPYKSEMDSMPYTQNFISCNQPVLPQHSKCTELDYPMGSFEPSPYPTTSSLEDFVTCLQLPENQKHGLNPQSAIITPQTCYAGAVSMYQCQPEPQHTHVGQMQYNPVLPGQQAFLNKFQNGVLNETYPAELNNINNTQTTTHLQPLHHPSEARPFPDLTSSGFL
Text: U.S. Tox21 Program National Center for Advancing Translational Sciences [NCATS] NIH Chemical Genomics Center [NCGC] U.S. Environmental Protection Agency [EPA] National Institutes of Environmental Health Sciences [NIEHS] National Toxicology Program [NTP] U.S. Food and Drug Administration [FDA] Tox21 Assay overview: The Aryl hydrocarbon Receptor (AhR), a member of the family of basic helix-loop-helix transcription factors, is crucial to adaptive responses to environmental changes. AhR mediates cellular responses to environmental pollutants such as aromatic hydrocarbons through induction of phase I and II enzymes but also interacts with other nuclear receptor signaling pathways. A cell based HepG2-AhR-luc assay (HG2L7.5c1 cell line, developed by Dr. Michael S. Denison, University of California at Davis, was used to assess the activation of AhR. HepG2 (human hepatocellular carcinoma) cells were stably transfected with an Ah receptor-responsive firefly luciferase reporter gene plasmid containing 20 dioxin responsive elements and luciferase reporter gene. Increased luciferase activity can be used to identify the compounds that induce AhR activation.
Tox21 Assay Protocol Summary: 4000 cells in 5 uL/well were dispensed into white wall/solid bottom 1536-well plates using a Multidrop Combi (Thermo Fisher Scientific Inc., Waltham, MA) dispenser. After the assay plates were incubated at 37C for 5 h, 23 nL of compound or DMSO vehicle was transferred to the assay plates by a pintool station (Kalypsys, San Diego, CA). The plates were incubated at 37C for 24 hr. After 1 ul/well of CellTiter-Fluor reagent (Promega, Madison, WI) was added into the assay plates using a Flying Reagent Dispenser (FRD) (Aurora Discovery, CA), the assay plates were incubated at 37C for 30 min. The fluorescence intensity in the plates was measured using a ViewLux plate reader (PerkinElmer, Shelton, CT), followed by the addition of 4 uL of ONE-Glo Luciferase Assay reagent (Promega) using an FRD (Aurora Discovery). After the assay plates were incubated at room temperature for 30 min, luminescence intensity was measured using a ViewLux plate reader (Perkin Elmer).
% is set by controls: 0 for no effect and ±100 for the full control effect; potency is the fitted concentration of half-maximal effect.

| SMILES | activation | Potency |
| --- | --- | --- |
| N#Cc1ccncc1 | -0.734% [at 95 µM] (inactive) | – |
| CC1(C(=O)Nc2ccc(O)c(Cl)c2Cl)CCCCC1 | -0.521% (inactive) | – |
| C1CCC(C2CCCCC2)CC1 | -0.601% (inactive) | – |
| CC1CN1P(=O)(N1CC1C)N1CC1C (stereo not given) | -0.677% (inactive) | – |
| COc1ncc(F)c2nc(S(=O)(=O)Nc3c(F)cccc3F)nn12 | 3.01% (inactive) | – |
| Cc1ncsc1CCCl | -1.38% (inactive) | – |
| COC(=O)c1ccccc1S(=O)(=O)NC(=O)Nc1nc(C)cc(C)n1 | -0.714% (inactive) | – |
| CC(C)CP(=S)(S)CC(C)C | -0.59% (inactive) | – |
| Cc1ncc(CNC(=O)N(CCCl)N=O)c(N)n1 | -1.05% (inactive) | – |
| COc1cc2c(cc1OC)[C@@]13CCN4CC5=CCO[C@H]6CC(=O)N2[C@H]1[C@H]6[C@H]5C[C@H]43 | – | inactive |
| CN1C(=S)CN=C(c2ccccc2)c2cc(Cl)ccc21 | -0.266% (inactive) | – |
| ClC(Br)Br | -1.76% (inactive) | – |
| COC(=O)c1ccccc1S(=O)(=O)NC(=O)N(C)c1nc(C)nc(OC)n1 | 1.46% [at 95 µM] (inactive) | – |
| ClC(Cl)C(Cl)Cl | 1.55% [at 95 µM] (inactive) | – |
| O=[N+]([O-])c1cccc2c([N+](=O)[O-])cccc12 | 6.2% [at 95 µM] (inactive) | – |
| NC(=O)c1cc([N+](=O)[O-])cc([N+](=O)[O-])c1 | -0.553% (inactive) | – |
| CC(=O)[C@H]1CC[C@H]2[C@@H]3CC[C@H]4C[C@H](O)CC[C@]4(C)[C@H]3C(=O)C[C@]12C | 3.38% (inactive) | – |
| CC(C=O)Cc1ccc2c(c1)OCO2 (stereo not given) | 9.78% (inactive) | – |
| Cc1cccc(C#N)c1 | -1.25% (inactive) | – |
| C=CC1CC=CCC1 (stereo not given) | -0.212% (inactive) | – |

| SMILES | activation | Potency |
| --- | --- | --- |
| CCCCc1ccc(O)cc1 | 6.1% (inactive) | – |
| Clc1cccc(N2CCNCC2)c1 | -0.105% (inactive) | – |
| CCC(C)(C)c1cc(-n2nc3ccccc3n2)c(O)c(C(C)(C)CC)c1 | -2.58% [at 95 µM] (inactive) | – |
| C[C@H]1CCC[C@H](O)CCCCCc2cc(O)cc(O)c2C(=O)O1 | – | inactive |
| O=C(NCO)NCO | -0.105% [at 95 µM] (inactive) | – |
| CNC(=O)Oc1c(C(C)(C)C)cc(C)cc1C(C)(C)C | -0.528% (inactive) | – |
| O=[N+]([O-])c1cccc2cccnc12 | – | 35.3 µM (active) |
| C[N+](=O)[O-] | 1.88% (inactive) | – |
| COc1ccc2c(c1OC)CN1CCc3cc4c(cc3C1C2)OCO4 (stereo not given) | – | 0.403 µM (active) |
| c1coc(-c2nc3ccccc3[nH]2)c1 | – | 30.6 µM (active) |
| CCOP(=S)(OCC)Oc1ncn(-c2ccccc2)n1 | – | 24.3 µM (active) |
| C=CCC1=C(C)[C@@H](OC(=O)[C@@H]2[C@@H](C=C(C)C)C2(C)C)CC1=O | -0.184% (inactive) | – |
| OCCBr | 4.33% (inactive) | – |
| Nc1ccccc1Cl | -0.777% (inactive) | – |
| CCOP(=S)(OCC)SCSc1ccc(Cl)cc1 | 7.06% (inactive) | – |
| CC(C)(C)NCC(O)c1cc(Cl)c(N)c(Cl)c1 (stereo not given) | 1.05% (inactive) | – |
| COP(=S)(OC)Oc1c(Cl)cc(C)cc1Cl | – | 48.6 µM (active) |
| O=S(=O)(O)C(F)(F)C(F)(F)C(F)(F)C(F)(F)C(F)(F)C(F)(F)F | -0.126% (inactive) | – |
| CSc1nc(N=[N+]=[N-])nc(NC(C)C)n1 | 1.6% (inactive) | – |
| CC1(C)C(=O)NC(=O)NC1=O | -0.169% (inactive) | – |
